Among the test systems are NCI-H23 lung; NCI-H226 lung; NCI-H322M lung; HOP-62 NSCLC; NCI-H460 lung; HOP-92 NSCLC; NCI-H522 lung; 786-0 renal; COLO 205 colon; DU-145 prostate; K-562 leukemia; MALME-3M melanoma; MDA-MB-231 breast; RXF 393 renal; SF-268 CNS; SF-295 CNS; SF-539 CNS; UACC-257 melanoma; M14 melanoma; A549/ATCC NSCLC.
What all share (test): NCI-60 one-dose screen, 48 h (100 = growth as untreated, 0 = no growth, -100 = all killed)
Common to all, as to conditions: 10 µM unless noted

About 83,000 compounds went through this panel and 20% of them were active in at least one assay; those are over-represented in the sample as a whole.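 Results are percent growth after 48 hours of single-concentration exposure. 100 means growth as in untreated cells, lower positive values show inhibition; negative values down to -100 show cell death.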 Unmarked numbers belong to inactive results. Activity calls are given as the source filed them. How the source made its calls: active means growth percent below 10; inactive means the rest.

Consider `COc1ccc2c(c1)c(CC(=O)O)c(C)n2C(=O)c1ccc(Cl)cc1`, for which the growth with NCI-H23 lung was 92.5%; with NCI-H226 lung, 94.8%; in the experiment on NCI-H322M lung it was 89.7%; with HOP-62 NSCLC, 100%; in the experiment with NCI-H460 lung, 101%; with HOP-92 NSCLC, 82.8%. Also, the growth with NCI-H522 lung is 97.5%; in the experiment with 786-0 renal it was 77.4%; in the experiment on COLO 205 colon it was 128%; in the experiment on DU-145 prostate, 107%; in the experiment on K-562 leukemia, 73.5%; in the experiment on MALME-3M melanoma, 85.1%. Besides, the growth with MDA-MB-231 breast is 102%; in the experiment on RXF 393 renal, 109%; in the experiment with SF-268 CNS, 109%; in the experiment on SF-295 CNS, 68.6%; in the experiment with SF-539 CNS, 114%; with UACC-257 melanoma, 109%. Besides, the growth in the experiment with M14 melanoma was 95.7%.
Regarding `Clc1ccc(Cc2nc3ccccc3s2)cc1`, the growth in the experiment with NCI-H23 lung is 89.3%; in the experiment with NCI-H226 lung, 89.2%; in the experiment with NCI-H322M lung it was 89.2%; with HOP-62 NSCLC it was 115%; with NCI-H460 lung it was 105%; in the experiment with HOP-92 NSCLC, 122%. Also, the growth was 99.1% in the experiment with NCI-H522 lung; 96.4% with A549/ATCC NSCLC; 109% in the experiment with 786-0 renal; 117% in the experiment with COLO 205 colon; 98.6% in the experiment on DU-145 prostate; 98.1% in the experiment on K-562 leukemia. Also, the growth is 74% in the experiment on MDA-MB-231 breast; 112% in the experiment with RXF 393 renal; 88.5% with SF-268 CNS; 91.5% in the experiment on SF-295 CNS; 106% in the experiment on SF-539 CNS; 97.7% in the experiment on UACC-257 melanoma. In addition, the growth in the experiment with M14 melanoma was 98.2%.
In the case of `CCOc1cc(F)c([N+](=O)[O-])cc1[N+](=O)[O-]`, the growth with NCI-H23 lung is 38.9%; with NCI-H226 lung, 95.3%; in the experiment on NCI-H322M lung, 103%; with HOP-62 NSCLC, 93.8%; in the experiment on NCI-H460 lung it was 106%; in the experiment on HOP-92 NSCLC it was 72.1%. Further, the growth in the experiment on NCI-H522 lung is -55.7% (active); in the experiment with A549/ATCC NSCLC, 90.9%; in the experiment with 786-0 renal, 59.9%; in the experiment with COLO 205 colon, -48.4% (active); with K-562 leukemia, 0.671% (active); with MALME-3M melanoma, -19.2% (active). In addition, the growth in the experiment on MDA-MB-231 breast is 37.9%; in the experiment with RXF 393 renal, 12.4%; in the experiment on SF-268 CNS it was 77.6%; in the experiment with SF-295 CNS, 96.9%; in the experiment on UACC-257 melanoma it was 56.5%; with M14 melanoma it was 30.5%.
For the compound `COc1ccc(/C=C2/C(=O)ON=C2C)cc1`, the growth in the experiment with NCI-H23 lung is 112%; in the experiment on NCI-H226 lung it was 101%; with NCI-H322M lung, 118%; with HOP-62 NSCLC, 101%; with NCI-H460 lung, 107%; with HOP-92 NSCLC, 93.6%. In addition, the growth in the experiment on NCI-H522 lung was 94.2%; in the experiment with A549/ATCC NSCLC it was 103%; with 786-0 renal, 105%; in the experiment with COLO 205 colon it was 104%; in the experiment on DU-145 prostate it was 109%; with K-562 leukemia it was 100%. For the same compound, the growth was 96.8% with MDA-MB-231 breast; 102% in the experiment on RXF 393 renal; 104% in the experiment with SF-268 CNS; 110% with SF-295 CNS; 107% in the experiment with SF-539 CNS; 100% in the experiment on UACC-257 melanoma. In addition, the growth with M14 melanoma is 109%.
In the case of `N#CC1c2ccccc2C=CN1C(=O)CCCl` (centres undefined), the growth in the experiment on NCI-H23 lung was 94.2%; with NCI-H226 lung, 94.1%; with NCI-H322M lung, 93.8%; with HOP-62 NSCLC, 99.8%; with NCI-H460 lung, 106%; with HOP-92 NSCLC it was 60.7%. The growth in the experiment with NCI-H522 lung was -71.6% (active); in the experiment on A549/ATCC NSCLC, 96.2%; with 786-0 renal it was 82%; with DU-145 prostate, 77.7%; in the experiment with K-562 leukemia, 32.3%; in the experiment on MALME-3M melanoma it was 5.05% (active). The growth with MDA-MB-231 breast is 103%; with SF-268 CNS, 104%; in the experiment with SF-539 CNS, 104%; in the experiment with UACC-257 melanoma it was 79.9%; with M14 melanoma, 97.3%.
As to `OC(CSc1ccccc1)CN1CCN(c2ccc(Cl)cc2)CC1` (centres undefined), the growth in the experiment on NCI-H23 lung is 107%; in the experiment on NCI-H226 lung it was 91.7%; in the experiment on NCI-H322M lung it was 110%; in the experiment with HOP-62 NSCLC, 98.3%; in the experiment with NCI-H460 lung, 109%; in the experiment with HOP-92 NSCLC it was 63.8%. Further, the growth in the experiment with NCI-H522 lung was 90.3%; with A549/ATCC NSCLC, 98.4%; in the experiment on 786-0 renal, 95.3%; with COLO 205 colon it was 107%; with DU-145 prostate, 110%; with K-562 leukemia, 78.3%. For the same compound, the growth in the experiment with MDA-MB-231 breast was 94.7%; in the experiment on RXF 393 renal, 95.7%; in the experiment on SF-268 CNS, 103%; with SF-295 CNS, 94.3%; with SF-539 CNS it was 96.8%; with UACC-257 melanoma, 101%. Also, in the experiment on M14 melanoma, the growth was 100%.
On to `O=C(/C=C/c1ccccc1)c1ccccc1O`, for which the growth with NCI-H23 lung is 82.3%; in the experiment on NCI-H226 lung, 91.6%; in the experiment on NCI-H322M lung, 90.2%; with HOP-62 NSCLC, 103%; in the experiment on NCI-H460 lung, 93.2%; in the experiment with HOP-92 NSCLC it was 74.4%. Moreover, the growth in the experiment with NCI-H522 lung was 69.6%; in the experiment with A549/ATCC NSCLC it was 83.9%; in the experiment with 786-0 renal it was 79.7%; in the experiment with COLO 205 colon it was 105%; in the experiment with K-562 leukemia it was 51.6%; in the experiment with MALME-3M melanoma it was 97.2%. Further, the growth with MDA-MB-231 breast was 91.5%; with RXF 393 renal it was 65.7%; in the experiment with SF-268 CNS, 85.2%; with SF-295 CNS it was 94.8%; with SF-539 CNS, 89.9%; with UACC-257 melanoma, 91.8%. Moreover, in the experiment on M14 melanoma, the growth is 92.3%.
For the compound `CC/C(=C(/CC)c1ccc(O)cc1)c1ccc(O)cc1`, the growth in the experiment with NCI-H23 lung is 75.8%; in the experiment on NCI-H226 lung, 82.7%; in the experiment on NCI-H322M lung, 77.6%; in the experiment with HOP-62 NSCLC, 70.8%; with NCI-H460 lung, 85.6%; in the experiment with HOP-92 NSCLC it was 58.1%. Besides, the growth in the experiment with NCI-H522 lung is 61%; in the experiment on 786-0 renal, 80%; in the experiment with COLO 205 colon, 97.6%; with DU-145 prostate, 84.1%; in the experiment on K-562 leukemia, 27.5%; with MALME-3M melanoma it was 54.5%. Moreover, the growth in the experiment on MDA-MB-231 breast is 58.7%; with RXF 393 renal, 65.1%; with SF-268 CNS, 63.9%; with SF-295 CNS it was 43.9%; in the experiment with SF-539 CNS it was 68.3%; in the experiment on UACC-257 melanoma it was 68.9%. The growth in the experiment with M14 melanoma is 43.9%.

Values taken from PubChem BioAssay (NCI).
